# PubChem BioAssay (NCATS)
# Results filed as inconclusive are left out. Entries that show only a call come without a potency. The source made the active and inactive calls. Unless noted, the call rests on the fitted dose curve; in most records, active means well fitted inhibition curve with a large enough effect; inconclusive means small, poorly fitted or top-dose-only effect; inactive means flat fitted curve, though single readings scatter.
# Columns and labels:
# [1] = biological target: Atrial natriuretic peptide receptor 1 (Homo sapiens) (UniProt P16066); experiment: Natriuretic polypeptide receptor (hNpr1) antagonism - Pilot CMLD screen (AID 1347052; calls by dose curve;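 further: HEK293 cells with hNpr1 stimulated by hNppA peptide at 0.1 nM; cGMP level read as GloSensor luciferase luminescence after agonist stimulation; series mostly up to about 9.2 µM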)
# Atrial natriuretic peptide receptor 1 (Homo sapiens), sequence (P16066 whole entry, looked up): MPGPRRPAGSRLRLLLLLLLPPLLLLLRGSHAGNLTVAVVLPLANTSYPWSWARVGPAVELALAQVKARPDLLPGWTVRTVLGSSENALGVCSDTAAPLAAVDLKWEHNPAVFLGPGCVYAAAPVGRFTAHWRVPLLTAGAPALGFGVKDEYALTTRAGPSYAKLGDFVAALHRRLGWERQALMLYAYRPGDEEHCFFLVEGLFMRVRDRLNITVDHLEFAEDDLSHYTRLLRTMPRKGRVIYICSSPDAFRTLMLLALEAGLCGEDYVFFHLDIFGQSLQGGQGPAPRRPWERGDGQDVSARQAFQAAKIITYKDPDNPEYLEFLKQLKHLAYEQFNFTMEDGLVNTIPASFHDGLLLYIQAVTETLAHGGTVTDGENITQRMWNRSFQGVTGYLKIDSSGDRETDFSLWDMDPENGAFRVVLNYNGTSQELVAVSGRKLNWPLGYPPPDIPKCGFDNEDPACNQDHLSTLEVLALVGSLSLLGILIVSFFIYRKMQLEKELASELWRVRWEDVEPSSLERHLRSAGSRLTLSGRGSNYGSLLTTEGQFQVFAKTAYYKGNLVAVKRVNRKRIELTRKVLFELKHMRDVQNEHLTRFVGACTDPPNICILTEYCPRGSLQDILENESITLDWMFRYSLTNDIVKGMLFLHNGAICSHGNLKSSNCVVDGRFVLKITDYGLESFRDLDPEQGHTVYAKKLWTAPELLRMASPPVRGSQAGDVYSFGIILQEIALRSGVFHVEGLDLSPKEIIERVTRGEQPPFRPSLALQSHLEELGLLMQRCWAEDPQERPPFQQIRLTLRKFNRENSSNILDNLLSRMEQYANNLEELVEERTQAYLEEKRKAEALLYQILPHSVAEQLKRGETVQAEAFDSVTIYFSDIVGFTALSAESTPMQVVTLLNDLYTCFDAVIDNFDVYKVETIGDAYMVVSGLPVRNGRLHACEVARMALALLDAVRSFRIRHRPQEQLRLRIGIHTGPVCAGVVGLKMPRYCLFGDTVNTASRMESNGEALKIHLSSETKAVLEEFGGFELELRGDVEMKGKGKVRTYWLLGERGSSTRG
# [2] = P-glycoprotein substrates identified in KB-8-5-11 adenocarcinoma cell line, qHTS therapeutic library screen (AID 1346987); further: series mostly up to about 44 µM; nearly all actives have a fitted effect of over 65% in size
# How it was run: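 Steps: plate 500 KB-8-5-11 cells/well in DMEM + 10% FCS (colchicine removed); pin compounds in dose-response; incubate 72 h, 37 degree C, 5% CO2; add CellTiter-Glo, 5 min; read luminescence.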
# [3] = biological target: Glutathione peroxidase 1 (Homo sapiens) (UniProt P07203); experiment: Primary qHTS Assay for Inhibitors of Recombinant Selenoprotein Glutathione Peroxidase 1 (GPX1) (AID 1845191); further: nearly all actives have a fitted effect of over 65% in size
# Glutathione peroxidase 1 (Homo sapiens), sequence (P07203 whole entry, looked up): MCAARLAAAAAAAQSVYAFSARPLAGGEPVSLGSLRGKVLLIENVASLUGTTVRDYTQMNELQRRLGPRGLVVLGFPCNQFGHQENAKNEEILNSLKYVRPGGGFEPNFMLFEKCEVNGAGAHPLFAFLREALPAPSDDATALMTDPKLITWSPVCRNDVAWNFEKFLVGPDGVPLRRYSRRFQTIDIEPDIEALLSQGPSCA
# How it was run: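 10 nM GPX1 + cpd, 30 min RT; start w/ 1 mM GSH, 0.5 mM cumene hydroperoxide, 0.5 mM NADPH, 100 nM GR, 0.01% BSA; buffer 50 mM Tris-HCl pH 7.5, 2 mM EDTA, 150 mM NaCl; Fl 340/450, 0 & 15 min.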
SMILES,Potency [1],Potency [2],Potency [3]
COc1ccc(-c2nc(-c3ccccc3)c(NCc3ccccc3)o2)cc1,inactive,,
Cc1ccc(NS(=O)(=O)c2cc3c(cc2N[C@@H](C)CO)NC(=O)CC3)cc1Cl,,inactive,inactive
